C diff HTS: blocks growth of Clostridium difficile; 86,000 tested, 0.25% active; Clostridium difficile clinical isolate growth, OD600, 24 h; active compounds read low; growth activity, negative = inhibition, % at 16 µg/mL (by protocol);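 active means mean growth activity at or below -80% and every replicate also at or below -80%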
T cruzi growth-1: T. cruzi proliferation inhibition | T. cruzi beta-gal in NIH3T3, GalScreen luminescence, 90 h | inhibition, % at 8.34 µM | 77,000 tested, 5.9% active;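 active means mean inhibition above about 93%, with at least 55% of replicates each passing it, limit read from the data, passing the limit was not always enough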
Pf Dd2 growth: blocks growth of Plasmodium falciparum Dd2 parasites. P. falciparum Dd2 growth, SYBR Green, 72 h; active compounds read low. activity change, % at 10 µM. 94,000 tested, 2.3% active. AID 1159554; in the data active means activity change below about -80%
T cruzi growth-2: inhibitors of T. cruzi proliferation; shares compounds with T cruzi growth-1; T. cruzi beta-gal in NIH3T3, GalScreen luminescence, 90 h; inhibition, % at 8.35 µM; 5,600 tested, 72% active; AID 651739;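 active means mean replicate inhibition above about 95% and at least 55% of replicates individually reaching it, limit read from the data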
T cruzi growth-3: blocks T. cruzi growth in NIH3T3 host cells; shares compounds with T cruzi growth-1; T. cruzi beta-gal in NIH3T3, GalScreen luminescence, 90 h; inhibition, % at 2.09 µM; 5,600 tested, 21% active; AID 651740;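 active means mean inhibition above about 95%, with at least 55% of replicates also reaching it, limit read from the data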
NIH3T3 tox: kills mouse NIH/3T3 fibroblasts; shares compounds with T cruzi growth-1; NIH/3T3 viability, CellTiter-Glo ATP luminescence, 90 h; 5,600 tested, 14% active; cytotoxicity (signal decrease), % at 8.35 µM; AID 651742;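 active means mean signal decrease across replicates above about 35% based on untreated-well scatter, with enough replicates individually passing, limit read from the data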
3T3 cytotox 2: cytotoxicity in mouse NIH/3T3 fibroblasts; shares compounds with T cruzi growth-1; NIH/3T3 viability, CellTiter-Glo ATP luminescence, 90 h; inhibition, % at 24.9 µM; 5,600 tested, 56% active; AID 651744;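 active means mean loss of cell viability signal at or above a set limit, and enough replicates individually reaching it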
Each line names hits and unclear results; the compound was inactive in the other large screens (follow-up assays come after a bar, where shown). The list is not random: actives were taken first. Their share in the collection is about 6.8%.

CO[C@@H]1CN(C)C(=O)c2cc(NS(C)(=O)=O)ccc2OC[C@@H](C)N(Cc2cccnc2)C[C@H]1C	none (no result: C diff HTS, Pf Dd2 growth)
C[C@H]1CN([C@@H](C)CO)C(=O)Cc2cc(NS(=O)(=O)c3cccs3)ccc2O[C@H]1CN(C)C(=O)Nc1ccc(C(F)(F)F)cc1	none
C[C@@H]1CCCCO[C@H](CN(C)C(=O)Nc2ccc(C(F)(F)F)cc2)[C@H](C)CN([C@H](C)CO)C(=O)c2cc(NS(=O)(=O)c3cccs3)ccc2O1	T cruzi growth-1 98.3, Pf Dd2 growth -84.5 | T cruzi growth-2 102.9 | T cruzi growth-3 111.5 | NIH3T3 tox inactive | 3T3 cytotox 2 inactive
C[C@@H]1CN([C@@H](C)CO)C(=O)Cc2cc(NC(=O)Cc3ccccc3)ccc2O[C@@H]1CN(C)Cc1ccc(C(=O)Nc2ccccc2N)cc1	T cruzi growth-1 101.7, Pf Dd2 growth -81.3 | T cruzi growth-2 106.2 | T cruzi growth-3 inactive | NIH3T3 tox inactive | 3T3 cytotox 2 38.5
CO[C@H]1CN(C)C(=O)c2ccc(NC(=O)NC(C)C)cc2OC[C@H](C)N(C(=O)NC(C)C)C[C@@H]1C	none (no result: T cruzi growth-1)
Cc1ccc(-c2ccc3c(c2)O[C@@H](CN(C)C(=O)C2CCCCC2)[C@H](C)CN([C@H](C)CO)S3(=O)=O)cc1	T cruzi growth-1 112 (no result: C diff HTS) | T cruzi growth-2 101 | T cruzi growth-3 inactive | NIH3T3 tox inactive | 3T3 cytotox 2 107
C[C@@H]1CN([C@H](C)CO)C(=O)c2cc(NS(=O)(=O)c3ccc(F)cc3)ccc2O[C@@H]1CN(C)Cc1ccc(-c2ccccc2)cc1	none
O=C(Nc1ccc(Cl)cc1)N[C@H]1CC[C@@H](CCNC(=O)c2ccccc2F)O[C@H]1CO	none
Cc1ccc(S(=O)(=O)NCC[C@H]2CC[C@H](NC(=O)Nc3ccccc3F)[C@@H](CO)O2)cc1	none
C[C@@H]1CN([C@H](C)CO)C(=O)c2cc(NC(=O)Nc3ccc(F)cc3)ccc2O[C@@H]1CN(C)S(=O)(=O)c1ccccc1	none
C[C@@H]1CN([C@@H](C)CO)C(=O)c2cc(NC(=O)c3ccccc3)ccc2O[C@@H](C)CCCCO[C@H]1CN(C)C(=O)c1ccccc1	T cruzi growth-1 inconclusive | T cruzi growth-2 inactive | T cruzi growth-3 inactive | NIH3T3 tox inactive | 3T3 cytotox 2 inactive
C[C@H](CO)N1C[C@H](C)[C@H](CN(C)Cc2ccccc2)Oc2cc(Br)ccc2S1(=O)=O	none
C[C@H](CO)N1C[C@H](C)[C@@H](CN(C)Cc2ccc(Oc3ccccc3)cc2)Oc2c(NC(=O)Nc3ccc(C(F)(F)F)cc3)cccc2C1=O	T cruzi growth-1 129 | T cruzi growth-2 101 | T cruzi growth-3 inactive | NIH3T3 tox inactive | 3T3 cytotox 2 104
C[C@@H]1CN([C@H](C)CO)C(=O)c2cc(NC(=O)Nc3cccc4ccccc34)ccc2O[C@@H](C)CCCCO[C@@H]1CN(C)Cc1ccc2c(c1)OCO2	T cruzi growth-1 inconclusive, Pf Dd2 growth -89 (no result: C diff HTS) | T cruzi growth-2 98 | T cruzi growth-3 109 | NIH3T3 tox inactive | 3T3 cytotox 2 38
Cc1noc(C)c1S(=O)(=O)Nc1ccc2c(c1)C(=O)N([C@H](C)CO)C[C@H](C)[C@@H](CN(C)C(=O)Cc1ccccc1)OCCCC[C@H](C)O2	none
C[C@@H]1CCCCO[C@@H](CN(C)S(=O)(=O)c2ccc(Cl)cc2)[C@@H](C)CN([C@H](C)CO)C(=O)c2cc(NS(=O)(=O)c3ccc(Cl)cc3)ccc2O1	none
O=C(Nc1cc(Cl)cc(Cl)c1)N[C@H]1CC[C@@H](CCNS(=O)(=O)c2cccc(F)c2)O[C@@H]1CO	T cruzi growth-1 inconclusive | T cruzi growth-2 100 | T cruzi growth-3 inactive | NIH3T3 tox 40 | 3T3 cytotox 2 81
Cc1ccc(S(=O)(=O)N(C)C[C@@H]2OCCCC[C@H](C)Oc3ccc(NC(=O)Cc4ccccc4)cc3C(=O)N([C@H](C)CO)C[C@H]2C)cc1	none (no result: C diff HTS)
C[C@H]1CN([C@@H](C)CO)C(=O)c2c(c3ccccc3n2C)-c2ccccc2CO[C@H]1CN(C)C(=O)Nc1ccnc(N2CCOCC2)c1	none (no result: T cruzi growth-1)
Cc1ccc(-c2ccc3c(c2)O[C@H](CN(C)Cc2cncnc2)[C@@H](C)CN([C@@H](C)CO)S3(=O)=O)cc1	none (no result: T cruzi growth-1)
Cc1ccc(S(=O)(=O)N(C)C[C@H]2OCCCC[C@@H](C)Oc3ccc(NC(=O)Cc4ccccc4)cc3C(=O)N([C@@H](C)CO)C[C@H]2C)cc1	T cruzi growth-1 108 (no result: C diff HTS) | T cruzi growth-2 106 | T cruzi growth-3 inactive | NIH3T3 tox inactive | 3T3 cytotox 2 inactive
